Source: PubChem BioAssay AID492996 (Johns Hopkins Ion Channel Center, 2010)
Measured potencies and affinities stand elsewhere. Active and inactive are the calls of the source.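 Rule for the calls: active = peak inhibition of the TRPC4 channel signal over 30% at some dose, with a fitted dose response curve; inactive = no inhibition or no dose response curve.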

Target: Short transient receptor potential channel 4 (Mus musculus) (UniProt Q9QUQ5)
Test: TRPC4 inhibition under acetylcholine activation, SAR follow-up, cell-based, acetylcholine stimulus, HEK293 TRPC4, Fluo-4 (AID 492996)
Details: HEK293 TRPC4 cells, ACh-evoked Fluo-4 calcium flux; series mostly up to 20 µM

Short transient receptor potential channel 4 (Mus musculus), sequence (Q9QUQ5 whole entry, looked up): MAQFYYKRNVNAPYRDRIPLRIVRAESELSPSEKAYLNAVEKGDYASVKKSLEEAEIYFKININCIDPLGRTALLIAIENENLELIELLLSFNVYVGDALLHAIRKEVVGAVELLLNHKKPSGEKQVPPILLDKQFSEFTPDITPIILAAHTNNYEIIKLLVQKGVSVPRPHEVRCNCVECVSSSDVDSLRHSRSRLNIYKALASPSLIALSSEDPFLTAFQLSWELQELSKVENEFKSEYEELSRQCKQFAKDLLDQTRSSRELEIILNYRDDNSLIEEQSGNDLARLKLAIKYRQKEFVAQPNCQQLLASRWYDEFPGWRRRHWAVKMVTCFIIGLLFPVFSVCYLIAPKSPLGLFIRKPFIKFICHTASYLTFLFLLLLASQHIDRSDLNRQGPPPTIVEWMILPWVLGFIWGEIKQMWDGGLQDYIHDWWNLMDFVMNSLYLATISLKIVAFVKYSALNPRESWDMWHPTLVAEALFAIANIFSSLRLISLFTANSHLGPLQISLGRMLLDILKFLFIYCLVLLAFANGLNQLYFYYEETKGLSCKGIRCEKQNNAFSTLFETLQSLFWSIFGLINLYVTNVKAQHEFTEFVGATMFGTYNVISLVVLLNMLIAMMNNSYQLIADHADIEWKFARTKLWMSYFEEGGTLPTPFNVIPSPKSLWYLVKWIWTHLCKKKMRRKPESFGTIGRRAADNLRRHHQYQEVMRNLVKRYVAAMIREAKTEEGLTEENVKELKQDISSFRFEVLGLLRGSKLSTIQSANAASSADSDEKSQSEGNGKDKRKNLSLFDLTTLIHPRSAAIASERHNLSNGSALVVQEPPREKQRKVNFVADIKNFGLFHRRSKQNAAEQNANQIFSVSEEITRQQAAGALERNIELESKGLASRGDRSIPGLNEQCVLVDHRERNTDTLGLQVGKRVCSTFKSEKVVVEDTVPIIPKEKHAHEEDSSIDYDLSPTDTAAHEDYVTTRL

outcome, inactive:
Cc1cc(N2CC(C)CC(C)C2)nc2ccccc12 (stereo unspecified)
Cc1cc(N2CCOCC2)nc2ccccc12
Cc1ccnc(N2CCCCCC2)c1
FC(F)(F)c1cc(N2CCCCCC2)nc2ccccc12
Cc1cc(N2CCCC(O)C2)nc2ccccc12 (stereo unspecified)
Cc1ccnc(N2CCCCCC2)n1
Cc1cc(N2CCN(c3ncccn3)CC2)nc2ccccc12
Cc1cc(N(C)CCN(C)C)nc2ccccc12
COc1ccc(N2CCN(c3cc(C)c4ccccc4n3)CC2)cc1
Cc1cc(N2CCN(c3ccccc3C#N)CC2)nc2ccccc12
CCN(CC)c1cc(C)c2ccccc2n1
Cc1cc(N2CCC(N3CCOCC3)CC2)nc2ccccc12
c1ccc(-c2cc(N3CCCCCC3)nc3ccccc23)cc1
Cc1cc(N2CCCCCC2)nc2c(C)cccc12
Cc1cc(N2CCOc3ccccc32)nc2ccccc12
Cc1cc(N2CCN(CC3CCCO3)CC2)nc2ccccc12 (stereo unspecified)
Cc1ccc2nc(N3CCCCCC3)cc(C)c2c1
CCc1ccc2nc(N3CCCCCC3)cc(C)c2c1
Cc1cc(N2CCCCCC2)nc2ccc(F)cc12
COCCN(C)c1cc(C)c2ccccc2n1
COc1ccccc1N1CCN(c2cc(C)c3ccccc3n2)CC1
